# Data: PubChem BioAssay (EPA / NIEHS)
# “And” between values parts separate entries of the source, which are not always exact repeats. Equal values may be shown once. Some structures have more than one record in an assay (separate samples or runs), and their calls can disagree. The source made the active and inactive calls. How the source made its calls: active means hit-call score of the fitted dose curve at least 0.9, where 1 is the maximum; inactive means score below 0.9.
# Legend:
# [1] = read-out: Vascular cell adhesion molecule 1 (VCAM1), VCAM1 (gene 7412); assay: BSK_4H_VCAM1: BioMAP Diversity Plus: 4H Assay for Vascular cell adhesion molecule 1 (VCAM1) Biomarker Activity (AID 2283033); conditions: primary human endothelial cells (HUVEC); actives raise or lower the signal;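 on outcome: cell-surface VCAM-1 protein measured by ELISA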
# In short: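 VCAM-1 ELISA read 24 h after chemical dosing of HUVEC in the BioMAP 4H system, with gain or loss of signal fitted relative to DMSO. Parallel SRB staining (560 nm) checked overt cytotoxicity.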
# [2] = read-out: Interferon-gamma inducible Protein 10 (IP10), CXCL10 (gene 3627); assay: BSK_BE3C_IP10: BioMAP Diversity Plus: BE3C Assay for Interferon-gamma inducible Protein 10 (IP10) Biomarker Activity (AID 2283034); conditions: primary human bronchial epithelial cells; actives raise or lower the signal
# In short: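 IP-10 quantified by ELISA in human primary bronchial epithelial cell cultures at 24 hours post-dosing. Gain or loss of signal fitted relative to DMSO; parallel SRB staining assessed overt cytotoxicity.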
# [3] = read-out: Monokine induced gamma interferon (MIG), CXCL9 (gene 4283); assay: BSK_BE3C_MIG: BioMAP Diversity Plus: BE3C Assay for Monokine induced gamma interferon (MIG) Biomarker Activity (AID 2283035); conditions: primary human bronchial epithelial cells; actives raise or lower the signal
# In short: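 Dose cells (human primary bronchial epithelial), incubate 24 h, quantify MIG by ELISA, then fit concentration–response in both directions relative to DMSO control.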
# [4] = read-out: Plasminogen activator inhibitor-1 (PAI1), SERPINE1 (gene 5054); assay: BSK_BE3C_PAI1: BioMAP Diversity Plus: BE3C Assay for Plasminogen activator inhibitor-1 (PAI1) Biomarker Activity (AID 2283037); conditions: primary human bronchial epithelial cells; actives raise or lower the signal
# In short: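 PAI-1 was measured by ELISA in human primary bronchial epithelial cultures 24 h after chemical dosing, with cytotoxicity checked by SRB total-protein staining in parallel cultures. Activity was fitted in both directions relative to DMSO.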
# [5] = read-out: urokinase plasminogen activator (uPA), PLAU (gene 5328); assay: BSK_BE3C_uPA: BioMAP Diversity Plus: BE3C Assay for urokinase plasminogen activator (uPA) Biomarker Activity (AID 2283038); conditions: primary human bronchial epithelial cells; actives raise or lower the signal;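 on outcome: uPA protein level quantified by ELISA in cell cultures; uPA read one day after compound addition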
# In short: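 Primary human bronchial epithelial cells, uPA measured by ELISA 24 h after dosing. Bidirectional change relative to DMSO; cytotoxicity checked in parallel cultures by sulforhodamine B total-protein staining.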
# [6] = read-out: Urokinase-type plasminogen activator receptor (uPAR), PLAUR (gene 5329); assay: BSK_BE3C_uPAR: BioMAP Diversity Plus: BE3C Assay for Urokinase-type plasminogen activator receptor (uPAR) Biomarker Activity (AID 2283039); conditions: primary human bronchial epithelial cells; actives raise or lower the signal;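 on outcome: cells exposed to compound for one day before measurement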
# In short: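 uPAR levels were measured by ELISA after 24 h compound treatment of primary human bronchial epithelial cells, fitted in both directions relative to DMSO. Parallel SRB staining served as the cytotoxicity read-out.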
# [7] = read-out: Interleukin-6 (IL6), IL6 (gene 3569); assay: BSK_CASM3C_IL6: BioMAP Diversity Plus: CASM3C Assay for Interleukin-6 (IL6) Biomarker Activity for (AID 2283040); conditions: primary human coronary artery smooth muscle cells; actives raise or lower the signal
# [8] = read-out: Tissue plasminogen activator (tPA), PLAT (gene 5327); assay: BSK_BE3C_tPA: BioMAP Diversity Plus: BE3C Assay for Tissue plasminogen activator (tPA) Biomarker Activity (AID 2283041); conditions: primary human bronchial epithelial cells; actives raise or lower the signal;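 on outcome: tPA level quantified by ELISA one day after compound addition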
# In short: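 tPA measured by ELISA 24 h after dosing human primary bronchial epithelial cells (BE3C system). Changes in either direction were fitted against DMSO. Parallel cultures were stained with SRB to flag overt cytotoxicity.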
# [9] = read-out: Interleukin-8 (IL8), CXCL8 (gene 3576); assay: BSK_CASM3C_IL8: BioMAP Diversity Plus: CASM3C Assay for Interleukin-8 (IL8) Biomarker Activity (AID 2283042); conditions: primary human coronary artery smooth muscle cells; actives raise or lower the signal;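 further: IL-8 protein level quantified by ELISA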
# [10] = read-out: Transforming growth factor beta 1 (TGFb1), TGFB1 (gene 7040); assay: BSK_BE3C_TGFb1: BioMAP Diversity Plus: BE3C Assay for Transforming growth factor beta 1 (TGFb1) Biomarker Activity (AID 2283036;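 on outcome: TGF-b1 protein level measured by ELISA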); conditions: primary human bronchial epithelial cells; actives raise or lower the signal
# In short: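 ELISA readout of TGF-b1 from human lung bronchial epithelial primary cells, taken 24 h post-treatment. Gain or loss of signal fitted relative to DMSO baseline, with parallel SRB staining for overt cytotoxicity.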
smiles,measurement,setting,value
Oc1ccc(Cc2ccccc2O)cc1,outcome,[1],inactive
same,outcome,[2],inactive
same,outcome,[3],inactive
same,outcome,[4],inactive
same,outcome,[5],inactive
same,outcome,[6],inactive
same,outcome,[7],inactive
same,outcome,[8],inactive
same,outcome,[9],inactive
O=C(NO)c1ccccc1,outcome,[1],inactive
same,outcome,[2],inactive
same,outcome,[3],inactive
same,outcome,[10],inactive
same,outcome,[4],inactive
same,outcome,[5],inactive
same,outcome,[6],inactive
same,outcome,[7],inactive
same,outcome,[8],inactive
same,outcome,[9],inactive
O=C(c1ccccc1)c1ccccc1,outcome,[1],inactive
same,outcome,[2],inactive
same,outcome,[3],inactive
same,outcome,[10],inactive
same,outcome,[4],inactive
same,outcome,[5],inactive
same,outcome,[6],inactive
same,outcome,[7],inactive
same,outcome,[8],inactive
same,outcome,[9],inactive
COc1cccc(O)c1,outcome,[1],inactive
same,outcome,[2],inactive
same,outcome,[3],inactive
same,outcome,[10],inactive
same,outcome,[4],inactive
same,outcome,[5],inactive
same,outcome,[6],inactive
same,outcome,[7],inactive
same,outcome,[8],inactive
same,outcome,[9],inactive
CCCCCCCCCCCCOS(=O)(=O)O,outcome,[1],inactive
same,AC50,[2],12.5 µM (active)
same,AC50,[3],26.4 µM (active)
same,AC50,[10],28.7 µM (active)
same,AC50,[4],33.3 µM (active)
same,AC50,[5],31.6 µM (active)
same,AC50,[6],32.8 µM (active)
same,outcome,[7],inactive
same,AC50,[8],27.5 µM (active)
same,outcome,[9],inactive
CN(CCO)S(=O)(=O)C(F)(F)C(F)(F)C(F)(F)C(F)(F)C(F)(F)C(F)(F)C(F)(F)C(F)(F)F,outcome,[1],inactive
same,outcome,[2],inactive
same,outcome,[3],inactive
same,outcome,[4],inactive
same,outcome,[5],inactive
same,outcome,[6],inactive
same,outcome,[7],inactive
same,outcome,[8],inactive
same,outcome,[9],inactive
Cc1ccc(C(=O)c2ccccc2)cc1,AC50,[1],30.2 µM (active)
same,outcome,[2],inactive
same,outcome,[3],inactive
same,outcome,[10],inactive
same,outcome,[4],inactive
same,outcome,[5],inactive
same,outcome,[6],inactive
same,outcome,[7],inactive
same,outcome,[8],inactive
same,AC50,[9],0.0224 µM (active)
O=S(=O)(O)C(F)(F)C(F)(F)C(F)(F)C(F)(F)C(F)(F)C(F)(F)C(F)(F)C(F)(F)C(F)(F)C(F)(F)F,outcome,[1],inactive
same,AC50,[2],13.3 µM (active) and 12 µM (active)
same,outcome,[3],inactive
same,AC50,[4],7.29 µM (active) and 5.4 µM (active)
same,outcome,[5],inactive
same,AC50,[6],21.5 µM (active)
same,outcome,[6],inactive
same,outcome,[7],inactive
same,outcome,[8],inactive
same,outcome,[9],inactive
CCCCCCCCCCCCCCCCCC[N+](C)(C)Cc1ccccc1,AC50,[1],2.8 µM (active)
same,AC50,[2],4.27 µM (active)
same,AC50,[3],5.77 µM (active)
same,outcome,[10],inactive
same,outcome,[4],inactive
same,AC50,[5],10 µM (active)
same,outcome,[6],inactive
same,AC50,[7],4.87 µM (active)
same,outcome,[8],inactive
same,AC50,[9],12.6 µM (active)
